The test system of assay [1] is DLD1. Put plainly: cell viability (CellTiter-Glo) relative to plate median (fraction of plate median); higher = more viable cells. Particulars: 5 µM; treatment time 24 h; reporter: 7TFP. In outline: (§1)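 Values are well luminescence normalised to the plate median, from either a firefly luciferase or a CellTiterGlo readout on parallel plates. The cells, colorectal cancer lines stably transduced with lentiviral 7TFP or TCF4/Wnt firefly luciferase reporters, were treated with library compounds at a final 5 µM for 24 h. The mean of two independent replicates is listed.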
In general terms: ATP-based viability assays read luminescence as a measure of living cells.

For another assay, the system named is HCT116. The assay is described as above. Particulars: 5 µM; treatment time 24 h; reporter: TCF4/Wnt. In outline: as §1
In assay [2] the test system is SW480. Described as above. The conditions noted are these: 5 µM; treatment time 24 h; reporter: 7TFP. Put shortly: as §1
The subject of assay [3] is DLD1. Put plainly: TCF/Wnt firefly luciferase reporter signal relative to plate median (fraction of plate median); higher = higher Wnt reporter signal. Particulars: 5 µM; treatment time 24 h; reporter: 7TFP. Put shortly:
as §1
(In general: In a reporter assay the amount or activity of a reporter protein is the signal.)

Assay [4] relates to SW480. Described as above. The conditions noted are these: 5 µM; treatment time 24 h; reporter: 7TFP. Put shortly: as §1

± gives the standard deviation of the averaged measurements.

Consider `CC(N)C12CC3CC(CC(C3)C1)C2` (stereo not given), for which the cell viability in the assay on DLD1 [1] was found to be 1.02 ± 0.028; in the assay with HCT116 it was 0.986 ± 0.02; in the assay on SW480 [2], 0.977 ± 0.025. The “TCF/Wnt firefly luciferase reporter signal” value in the assay on DLD1 [3] was found to be 0.962 ± 0.03; in the assay with SW480 [4] it was 0.9945 ± 0.0078.
For the molecule `CCCCCC/C=C\CCCCCCCc1cccc(O)c1C(=O)O`, the results for the cell viability in the assay with DLD1 [1], in the assay with HCT116 and in the assay on SW480 [2] were 1.05 ± 0.14, 1.08 ± 0.028 and 1.05 ± 0.042, respectively. Moreover, the entries for the “TCF/Wnt firefly luciferase reporter signal” value in the assay with DLD1 [3] and in the assay with SW480 [4] were 0.985 ± 0.14 and 0.996 ± 0.021, respectively.
Take `CO[C@H]1/C=C/O[C@@]2(C)Oc3c(C)c(O)c4c(O)c(c5c(nc6cc(C)ccn65)c4c3C2=O)NC(=O)/C(C)=C\C=C\[C@H](C)[C@H](O)[C@@H](C)[C@@H](O)[C@@H](C)[C@H](OC(C)=O)[C@@H]1C`: the cell viability was determined as 1.05 ± 0.093 in the assay with DLD1 [1], 1.1 ± 0.035 in the assay on HCT116 and 1.04 ± 0.042 with SW480 [2]. The “TCF/Wnt firefly luciferase reporter signal” value in the assay on DLD1 [3] was 1.05 ± 0.15; in the assay on SW480 [4], 1.11 ± 0.071.
`COc1ccc2ccc(=O)oc2c1CC=C(C)C`: the figures for the cell viability in the assay with DLD1 [1], in the assay on HCT116 and in the assay with SW480 [2] were 1.04 ± 0.13, 1.01 ± 0.026 and 0.985 ± 0.036, respectively. In addition, the “TCF/Wnt firefly luciferase reporter signal” value was determined as 1.01 ± 0.033 with DLD1 [3] and 0.99 ± 0.071 in the assay on SW480 [4].
`CC(C)CCC[C@@H](C)[C@H]1CC[C@H]2[C@@H]3C(=O)C=C4C[C@@H](O)CC[C@]4(C)[C@H]3CC[C@]12C`: the cell viability in the assay with DLD1 [1] came to 1.1 ± 0.092; in the assay with HCT116, 0.99; with SW480 [2] it was 1.04 ± 0.1. Moreover, the “TCF/Wnt firefly luciferase reporter signal” value in the assay with DLD1 [3] came out at 0.959 ± 0.018; in the assay on SW480 [4] it was 1.01 ± 0.027.
In the same order, the values of `CC12CC3CC(C)(C1)CC(N)(C3)C2` are 1.06 ± 0.16, 1.05 ± 0.05, 1.02 ± 0.014, 1.04 ± 0.064 and 1.04 ± 0.064.
Taken in the same sequence, the figures for `COc1ccc2c(c1)OCC(Cc1ccc(O)c(OC)c1)C2=O` (stereo not given) were 0.99 ± 0.014, 1.04 ± 0.07, 0.915 ± 0.049, 0.887 ± 0.066 and 0.971 ± 0.084.
For the molecule `CC(NCCC(c1ccccc1)c1ccccc1)c1ccccc1` (stereo not given), the cell viability in the assay on DLD1 [1] worked out at 0.982 ± 0.04; in the assay on HCT116, 1.02 ± 0.021; in the assay on SW480 [2], 1 ± 0.051. In addition, the “TCF/Wnt firefly luciferase reporter signal” value is 0.9435 ± 0.0035 in the assay on DLD1 [3] and 0.92 ± 0.015 in the assay on SW480 [4].
In the same order, the values of `CC(=O)OC1CCC2(C)C3=C(CC[C@H]2C1(C)C)[C@@]1(C)CC[C@@H]([C@@H](C)CCC=C(C)C)[C@]1(C)CC3` (stereo not given in full) are 1.04 ± 0.097, 1 ± 0.064, 0.961 ± 0.0014, 1.06 ± 0.17 and 1.11 ± 0.014.
For the molecule `C[C@H](CCC(=O)O)[C@H]1CC[C@H]2[C@@H]3[C@@H](O)C[C@@H]4C[C@H](O)CC[C@]4(C)[C@H]3CC[C@]12C`, the figures for the cell viability in the assay on DLD1 [1], with HCT116 and in the assay with SW480 [2] were 0.966 ± 0.029, 1.01 ± 0.025 and 0.958 ± 0.028, respectively. Moreover, the “TCF/Wnt firefly luciferase reporter signal” value with DLD1 [3] was found to be 0.89 ± 0.061; in the assay on SW480 [4], 1.02 ± 0.09.
In the same order, the values of `CC(=O)O[C@H]1CC[C@]2(C)C3=C(CC[C@H]2C1(C)C)[C@]1(C)CC[C@H]([C@H](C)CCC=C(C)C)[C@@]1(C)CC3` are 0.966 ± 0.036, 0.957 ± 0.055, 0.953 ± 0.034, 0.9 ± 0.098 and 0.958 ± 0.1.
In the same order, the values of `CO/N=C1\CN(c2nc3c(cc2F)c(=O)c(C(=O)O)cn3C2CC2)CC1CN` (stereo not given) are 1.04 ± 0.06, 1.09 ± 0.057, 0.995 ± 0.021, 0.971 ± 0.11 and 1.06 ± 0.042.
Taken in the same sequence, the figures for `COc1cc(OC)c2c(=O)c(-c3ccccc3)coc2c1` were 0.989 ± 0.0028, 1.04 ± 0.12, 1.025 ± 0.0071, 1.09 ± 0.064 and 1.1 ± 0.05.
Turning to `CC(C)c1c(O)ccc2c1CCC1[C@@](C)(C=O)CCC[C@]21C` (stereo not given in full), the cell viability in the assay on DLD1 [1] amounted to 1.03 ± 0.021; with HCT116 it was 1.01 ± 0.031; with SW480 [2], 0.965 ± 0.04. Further, the “TCF/Wnt firefly luciferase reporter signal” value with DLD1 [3] worked out at 1.03 ± 0.014; in the assay on SW480 [4], 1.08 ± 0.028.
For `COC1=C(O)C(=O)c2c(cc3oc(C(C)=O)c(O)c3c2O)C1=O`, the cell viability is 1.03 ± 0.055 with DLD1 [1], 1.07 ± 0.064 with HCT116 and 0.985 ± 0.064 in the assay with SW480 [2]. Besides, the “TCF/Wnt firefly luciferase reporter signal” value in the assay on DLD1 [3] worked out at 1.05 ± 0.11; in the assay with SW480 [4], 0.949 ± 0.027.
Taken in the same sequence, the figures for `Cc1cc(C)cc(OCC2CNC(=O)O2)c1` (stereo not given) were 0.964 ± 0.013, 1.07 ± 0.1, 0.975 ± 0.05, 1.02 and 0.957 ± 0.039.
Taken in the same sequence, the figures for `N[C@@H](CC(=O)N1CCn2c(nnc2C(F)(F)F)C1)Cc1cc(F)c(F)cc1F` were 1.09 ± 0.042, 0.997 ± 0.061, 0.963 ± 0.041, 0.95 ± 0.069 and 0.935 ± 0.081.
Regarding `C/C=C/C=C/c1cc2cc3c(c(O)c2c(=O)[nH]1)C1(CC3)C(O)=c2c(=O)c3c(=O)cc(OC)c(=O)c=3c(=O)c2=C1O` (stereo not given) [Fredericamycin], the cell viability was 1.03 ± 0.042 in the assay on DLD1 [1], 0.934 ± 0.022 with HCT116 and 1.04 ± 0.076 in the assay on SW480 [2]. Also, the entries for the “TCF/Wnt firefly luciferase reporter signal” value in the assay with DLD1 [3] and in the assay on SW480 [4] were 1.06 ± 0.21 and 0.981 ± 0.084, respectively.
On to `C[C@]12CCC3c4ccc(OC(=O)c5ccccc5)cc4CCC3C1CCC2=O` (stereo not given in full), for which the cell viability worked out at 1.05 ± 0.05 in the assay on DLD1 [1], 1.01 ± 0.021 in the assay on HCT116 and 0.991 ± 0.011 with SW480 [2]. In addition, the “TCF/Wnt firefly luciferase reporter signal” value in the assay on DLD1 [3] amounted to 0.978 ± 0.045; with SW480 [4] it was 0.989 ± 0.058.
In the same order, the values of `O=C(O)P(=O)(O)O` are 1.06 ± 0.028, 0.965 ± 0.05, 1 ± 0.011, 0.834 ± 0.0092 and 0.944 ± 0.031.
Taken in the same sequence, the figures for `CN(C)CCOC(=O)COc1ccc(Cl)cc1` were 0.979 ± 0.0085, 0.991 ± 0.083, 0.956 ± 0.052, 1.21 ± 0.14 and 1.14 ± 0.05.
Consider `Cc1cn([C@H]2C[C@H](N=[N+]=[N-])[C@@H](CO)O2)c(=O)[nH]c1=O`, for which the cell viability in the assay on DLD1 [1] amounted to 0.976 ± 0.012; in the assay on HCT116, 0.958 ± 0.018; in the assay with SW480 [2], 1 ± 0.022. For the same molecule, the “TCF/Wnt firefly luciferase reporter signal” value is 0.874 ± 0.02 in the assay on DLD1 [3] and 0.928 ± 0.011 in the assay with SW480 [4].
Taken in the same sequence, the figures for `Cc1cccc(C)c1OCC(C)N` (stereo not given) were 0.988 ± 0.059, 0.983 ± 0.12, 1.06, 1.19 ± 0.078 and 1.05 ± 0.1.
`C=C(CC)C(=O)c1ccc(OCC(=O)O)c(Cl)c1Cl`: the cell viability with DLD1 [1] was determined as 1.01 ± 0.046; with HCT116, 1.01 ± 0.046; in the assay with SW480 [2], 1.03 ± 0.05. In addition, the “TCF/Wnt firefly luciferase reporter signal” value came to 1.11 ± 0.11 in the assay with DLD1 [3] and 1.095 ± 0.0071 in the assay on SW480 [4].
As for `CC(C)C[C@@H]1NC(=O)[C@H](CCCN)NC(=O)[C@H](C(C)C)NC(=O)[C@H](Cc2ccc(O)cc2)N[C@@H](CCC(=O)O)C(=O)N[C@@H](CC(N)=O)C(=O)[C@@H](Cc2ccccc2)NC(=O)[C@H](Cc2ccccc2)NC(=O)[C@@H]2CCCN2C(=O)[C@@H](Cc2ccccc2)NC1=O`, the cell viability in the assay with DLD1 [1] worked out at 0.894 ± 0.091; with HCT116 it was 0.71 ± 0.072; in the assay on SW480 [2] it was 0.486 ± 0.082. In addition, the “TCF/Wnt firefly luciferase reporter signal” value in the assay with DLD1 [3] came to 0.685 ± 0.041; in the assay on SW480 [4], 0.469 ± 0.1.
In the same order, the values of `COc1ccc2cc(CCC(C)=O)ccc2c1` are 0.968 ± 0.074, 0.905 ± 0.09, 0.925 ± 0.0085, 1.24 ± 0.27 and 1.25 ± 0.035.
`Cc1cc(O)c(C)c(O)c1C(=O)O`: the cell viability amounted to 1 ± 0.05 with DLD1 [1], 0.927 ± 0.0085 in the assay on HCT116 and 0.996 ± 0.021 with SW480 [2]. For the same molecule, the “TCF/Wnt firefly luciferase reporter signal” value was found to be 0.792 ± 0.36 with DLD1 [3] and 0.949 ± 0.23 in the assay on SW480 [4].
